Experiment [1] is described as follows: qHTS of pediatric cancer cell lines to identify multiple opportunities for drug repurposing: Confirmatory screen for OHS-50 cells (AID 1347128).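 Note: compound exposure lasted 48 h at 37 degrees C; nearly all actives have a fitted effect of over 55% in size.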 Note: potency is the fitted concentration of half-maximal effect. The method in brief:
(§1)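 Cells (500-1,000/well) rested 5 h, then received compounds for 48 h; metabolically active cells were measured by CellTiter-Glo luminescence. Final concentrations spanned up to 46 µM (MIPE, 11-point) or 0.59 nM-46 µM (NPC, 8-point) in primary screens, 11-point in follow-ups.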
A general note: In qHTS, concentration-response curves come from the screen itself.

A short description of experiment [2]: qHTS of pediatric cancer cell lines to identify multiple opportunities for drug repurposing: Confirmatory screen for SK-N-SH cells (AID 1347129).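 Note: cells exposed to compound for 48 h before viability read; nearly all actives have a fitted effect of over 60% in size.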 Note: potency is the fitted concentration of half-maximal effect. In short, it runs like this:
as §1

The test system of experiment [3] is Zika virus NS2B-NS3 protease. Put plainly: Primary screen GU AMC qHTS for Zika virus inhibitors (AID 1347154).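 For activity change, negative = inhibition: 0% = no-inhibitor control and -100% = no-enzyme control.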 Note: nearly all actives have a fitted effect of over 70% in size. Note: potency is the fitted concentration of half-maximal effect. In short, it runs like this:
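Fluorogenic AMC-substrate cleavage by noncovalent NS2B-NS3 protease complex (25 nM, pH 8.0 Tris buffer with Tween 20) followed for 15 minutes at room temperature (~20% conversion). Percent inhibition from ex340/em450 signal change, fitted by 4-parameter Hill equation.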

For experiment [4], the system named is Zika virus NS2B-NS3 protease (unlinked complex). Briefly: Primary screen GU Rhodamine qHTS for Zika virus inhibitors: Unlinked NS2B-NS3 protease assay (AID 1347159). Note: % is set by controls: 0 for no effect and ±100 for the full control effect; nearly all actives have a fitted effect of over 60% in size. The method in brief:
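Noncovalent NS2B hydrophilic domain/NS3 protease complex (25 nM final) in 10 mM Tris-HCl pH 8.0, 0.01% Tween 20, preincubated 15 min with compounds (up to 114 microM), then 1.5 microM Rhodamine110 substrate. Fluorescence change over 15 min fitted to 4-parameter Hill.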

Experiment [5] is described as follows: Confirmatory screen GU Rhodamine qHTS for Zika virus inhibitors qHTS (AID 1347157).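 Note: plate controls were no-inhibitor wells for no effect and no-enzyme wells for full effect; nearly all actives have a fitted effect of over 70% in size.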 The method in brief:
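A qHTS format was used, with compound concentrations ranging up to 114 microM. Each compound was preincubated with 25 nM NS2B-NS3 protease, and the substrate was then added at 1.5 microM. Curves were fitted with a 4-parameter Hill model.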

The target in a further experiment is Furin (Homo sapiens) (UniProt P09958). Put plainly: Furin counterscreen qHTS for Zika virus inhibitors (AID 1347149).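 Note: purified recombinant full-length human furin enzyme at 5 nM; fluorescence gain from furin cutting a BOC-RVRR-AMC peptide substrate over 15 min; top concentration of the series differs between compounds; plate controls were no-inhibitor control for no effect and no-enzyme control for full effect; nearly all actives have a fitted effect of over 70% in size.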 The method in brief:
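Fluorogenic cleavage of BOC-RVRR-AMC (2 microM final, Km ~15 µM) was monitored (ex 340, em 450 nm) at 37C after 15 min RT preincubation of 5 nM furin with compounds in HEPES pH 7.0 buffer with CaCl2 and Triton X-100. Percent inhibition was fitted to a 4-parameter Hill curve.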
A general note: Counterscreens check selectivity or assay interference.

The test system of experiment [6] is Zika virus NS2B-NS3 protease (linked construct). Put plainly: Confirmatory screen NINDS AMC qHTS for Zika virus inhibitors (AID 1347152).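 Note: AMC fluorescence gain from cleaved Bz-Nle-KRR-AMC substrate over 15 min; top concentration of the series differs between compounds; 0% = no-inhibitor control and -100% = no-enzyme control; nearly all actives have a fitted effect of over 70% in size.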 In short, it runs like this:
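Enzyme (1 nM, linked construct) was preincubated with compound for 15 minutes at room temperature in 10 mM Tris-HCl pH 8.0 with 0.01% Tween 20. Bz-Nle-Lys-Arg-Arg-AMC was then added to 10 microM, and AMC fluorescence was recorded immediately and after 15 minutes.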

The subject of experiment [7] is Zika virus NS2B-NS3 protease (unlinked complex). Put plainly: Confirmatory screen GU AMC qHTS for Zika virus inhibitors (AID 1347153). In short, it runs like this: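 Unlinked NS2B-NS3 complex (25 nM) in 10 mM Tris-HCl pH 8.0, 0.01% Tween 20 preincubated 15 min with compound, then 10 microM Bz-Nle-KRR-AMC (Km 18.3 µM). Fluorescence change over 15 min, normalized, Hill-fitted.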

SMILES strings stand for the structures. Records with an inconclusive call do not appear. Unmarked numbers belong to inactive results. Calls of active or inactive are those of the source. Calls come from the whole dose curve; as a rule, active = well fitted curve in the direction sought with a large enough effect; inconclusive = small, poorly fitted or top-dose-only effect, or another doubt; inactive = no such curve, though single readings can be large; an effect the other way counts as inactive or inconclusive.

Chain of Furin (Homo sapiens) (P09958 whole entry, looked up): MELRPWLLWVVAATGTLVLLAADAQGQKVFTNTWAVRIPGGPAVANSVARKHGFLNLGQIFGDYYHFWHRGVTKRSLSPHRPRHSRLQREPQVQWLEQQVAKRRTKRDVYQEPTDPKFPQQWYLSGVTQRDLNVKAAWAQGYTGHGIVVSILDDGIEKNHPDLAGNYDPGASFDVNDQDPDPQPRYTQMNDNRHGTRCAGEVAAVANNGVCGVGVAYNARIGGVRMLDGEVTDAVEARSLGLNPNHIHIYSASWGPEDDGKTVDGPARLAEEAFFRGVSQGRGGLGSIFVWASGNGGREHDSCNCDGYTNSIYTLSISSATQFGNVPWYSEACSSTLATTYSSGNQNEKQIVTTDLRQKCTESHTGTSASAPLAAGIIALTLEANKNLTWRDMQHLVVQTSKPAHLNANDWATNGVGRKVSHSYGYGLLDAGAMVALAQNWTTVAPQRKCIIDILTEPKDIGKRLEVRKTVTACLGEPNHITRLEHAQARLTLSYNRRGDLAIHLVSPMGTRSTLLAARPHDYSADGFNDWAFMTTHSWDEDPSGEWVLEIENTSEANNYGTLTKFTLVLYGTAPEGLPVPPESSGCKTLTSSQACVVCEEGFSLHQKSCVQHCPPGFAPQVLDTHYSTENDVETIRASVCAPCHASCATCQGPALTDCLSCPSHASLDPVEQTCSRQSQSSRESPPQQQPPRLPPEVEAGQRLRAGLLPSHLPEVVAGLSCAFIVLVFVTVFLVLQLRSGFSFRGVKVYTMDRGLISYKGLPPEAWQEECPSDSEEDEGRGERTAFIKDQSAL

`COC(=O)[C@H](c1ccccc1Cl)N1CCc2sccc2C1`: the Potency entry in experiment [1], in experiment [2] and in experiment [3] was “inactive” throughout.

As for `CSc1cccc(Nc2ncc3cc(-c4c(Cl)cccc4Cl)c(=O)n(C)c3n2)c1`, the Potency was 4.65 µM (active) in experiment [1] and 2.64 µM (active) in experiment [2]. Besides, in experiment [3], the Potency entry was “inactive”.

Turning to `CCNC(=O)c1noc(-c2cc(C(C)C)c(O)cc2O)c1-c1ccc(CN2CCOCC2)cc1`, the Potency in experiment [1] is 0.147 µM (active); in experiment [2] it was 0.132 µM (active). In addition, the Potency entry in experiment [3] and in experiment [4] was “inactive” each time.

Take `CC1CNc2c(cccc2S(=O)(=O)N[C@@H](CCCN=C(N)N)C(=O)N2CC[C@@H](C)C[C@@H]2C(=O)O)C1` (stereo partly specified): the Potency entry in experiment [1], in experiment [2] and in experiment [3] was “inactive” in each case.

With `Cc1csc(-c2nnc(Nc3ccc(Oc4ncccc4-c4ccnc(N)n4)cc3)c3ccccc23)c1`, the Potency result in experiment [1] and in experiment [4] was “inactive” each time. The Potency in experiment [2] was 6.62 µM (active).

As to `C=C1[C@H](n2cnc3c(=O)[nH]c(N)nc32)C[C@H](O)[C@H]1CO`, the Potency result in experiment [1] and in experiment [2] was “inactive” in each case.

On to `CCC[C@H](Nc1nc(-c2ccc(NC(=O)NCC)c(OC)c2)ncc1C)c1cccnc1`, for which the Potency in experiment [1] is 0.329 µM (active). Further, the Potency result in experiment [2] and in experiment [3] was “inactive” in each case.

Turning to `NC(N)=Nc1nc(CSCCC(N)=NS(N)(=O)=O)cs1`, the Potency entry in experiment [1], in experiment [2] and in experiment [3] was “inactive” throughout.

On to `CN1CCN(c2ncc(-c3cc(Cl)cc(Cl)c3Cl)c(N)n2)CC1`, for which the Potency result in experiment [1] and in experiment [3] was “inactive” in each case. Besides, the Potency in experiment [2] is 20.9 µM (active).

As for `Cc1ccc2c(c1)C(=O)[C@]1(O)CCN(c3ccccc3)C1=N2`, the Potency entry in experiment [1], in experiment [2], in experiment [3], in experiment [5] and in experiment [4] was “inactive” throughout.

With `Nc1ccc(-c2ccc3ncc4ccc(=O)n(-c5cccc(C(F)(F)F)c5)c4c3c2)cn1`, the results for the Potency in experiment [1] and in experiment [2] were 0.261 µM (active) and 0.296 µM (active), respectively. Besides, the Potency result in experiment [3] and in experiment [4] was “inactive” throughout.

As to `CN1N=C(N)c2cn([C@@H]3O[C@H](COP(=O)(O)O)[C@@H](O)[C@@H]3O)c3ncnc1c23`, the Potency in experiment [1] was 1.17 µM (active); in experiment [2] it was 1.05 µM (active). In experiment [3], the Potency entry is “inactive”.

For the compound `CCC(=O)N1CCN(c2ccc(-n3c(=O)ccc4cnc5ccc(-c6cnc7ccccc7c6)cc5c43)cc2C(F)(F)F)CC1`, the Potency result in experiment [1], in experiment [2] and in experiment [3] was “inactive” throughout. Further, in experiment [4], the activity change, negative = inhibition was -9.09% [at 19.1 µM].

Take `COc1ccc(-c2ccc3ncc4c(c3c2)n(-c2ccc(N3CCNCC3)c(C(F)(F)F)c2)c(=O)n4C)cn1`: the Potency in experiment [1] is 0.369 µM (active); in experiment [2], 0.132 µM (active); in experiment [3], 21.5 µM (active). The activity change, negative = inhibition in the experiment with Furin (Homo sapiens) was -10.9% [at 5.45 µM]; in experiment [6] it was -9% [at 5.51 µM]. For the same compound, the activity, negative = inhibition in experiment [7] is -4.48% [at 5.51 µM].

`CC(C)n1c(C=C[C@H](O)C[C@H](O)CC(=O)O)c(-c2ccc(F)cc2)c2ccccc21`: the figures for the Potency in experiment [1] and in experiment [2] were 10.4 µM (active) and 4.18 µM (active), respectively.

In the case of `Cc1ccccc1-n1c(Cn2nc(-c3cccc(O)c3)c3c(N)ncnc32)nc2cccc(C)c2c1=O`, the Potency result in experiment [1], in experiment [2], in experiment [3] and in experiment [4] was “inactive” in each case.

`CC1C(=O)OC2C(O)C34C5CC(C(C)(C)C)C36C(OC(=O)C6O)OC4(C(=O)O5)C12O` (stereo unspecified): the Potency result in experiment [1], in experiment [2] and in experiment [3] was “inactive” each time.

For the compound `CN(C(Cc1ccc(OS(=O)(=O)c2cccc3cnccc23)cc1)C(=O)N1CCN(c2ccccc2)CC1)S(=O)(=O)c1cccc2cnccc12` (stereo unspecified), the Potency in experiment [1] was 5.22 µM (active). Moreover, the Potency result in experiment [2] and in experiment [3] was “inactive” throughout.

Consider `CCCC1OC2C[C@@H]3[C@H]4CCC5=CC(=O)C=C[C@]5(C)[C@H]4C(O)C[C@]3(C)[C@]2(C(=O)CO)O1` (stereo partly specified), for which the Potency entry in experiment [1], in experiment [2] and in experiment [3] was “inactive” each time.

For `COC(=O)Nc1ccc(-c2nc(N3CCOCC3)c3cnn(C4CCN(C(=O)OC)CC4)c3n2)cc1`, the Potency in experiment [1] was 16.5 µM (active); in experiment [2], 4.18 µM (active). Besides, the Potency entry in experiment [3] is “inactive”.

Turning to `C[C@@H]1C[C@H]2[C@@H]3CCC4=CC(=O)C=C[C@]4(C)[C@@]3(F)[C@@H](O)C[C@]2(C)[C@@]1(O)C(=O)CO`, the Potency entry in experiment [1], in experiment [2] and in experiment [3] was “inactive” in each case.

Turning to `COC1CCC(C(=O)c2ccc3nc4c(cc3c2)CCCO4)CC1` (stereo unspecified), the Potency entry in experiment [1], in experiment [2] and in experiment [3] was “inactive” each time.

Turning to `OCCn1cc(-c2ccc3c(c2)CCC3=NO)c(-c2ccncc2)n1`, the Potency result in experiment [1], in experiment [2] and in experiment [3] was “inactive” throughout.

`CCC(=O)OCC(=O)[C@@]1(OC(=O)CC)[C@@H](C)C[C@@H]2[C@H]3CCC4=CC(=O)C=C[C@]4(C)[C@@]3(F)[C@@H](O)C[C@@]21C`: the Potency entry in experiment [1] and in experiment [3] was “inactive” throughout. Besides, the Potency in experiment [2] was 20.9 µM (active).

Take `C[C@@H]1[C@H](O)[C@@H](C)C=CC=CC=CC=CC=CC=CC=C[C@H](O[C@@H]2O[C@H](C)[C@H](O)[C@H](N)[C@@H]2O)C[C@@H]2O[C@](O)(C[C@@H](O)C[C@@H](O)[C@H](O)CC[C@@H](O)C[C@@H](O)CC(=O)O[C@H]1C)C[C@H](O)[C@@H]2C(=O)O`: the Potency entry in experiment [1] and in experiment [2] was “inactive” each time.

(Values after PubChem BioAssay (NCATS).)
